Compound activity as filed in PubChem.
KKLEB cytotox: counter-screen for CF NF-kB inhibitors: cytotoxicity; KKLEB CF airway cells viability, ATPlite luminescence, overnight; stronger effect = lower value; cells stimulated with P. aeruginosa culture filtrate; activity change (cytotoxicity), % at 5 µM; 360,000 tested, 0.36% active; AID 602141;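 active = corrected activity change at or below -50% at 5 µM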
MITF TRPM1 inh: MITF TRPM1 promoter inhibition in SK-MEL-5 cells. SK-MEL-5 TRPM1 promoter luciferase, 24 h. inhibition, % at 12.5 µM. 330,000 tested, 0.83% active. AID 488899;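 active = mean inhibition across replicates of 60% or more, whatever share of single replicates reaches that level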
CF NFkB inh: inhibitors of cystic fibrosis induced NF-kB | KKLEB NF-kB-GFP reporter, PAF-induced, GFP fluorescence overnight | inhibition, % at 5 µM | 360,000 tested, 0.86% active | AID 588850;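 active = at least 50% inhibition at 5 µM, scaled per plate between neutral and stimulator controls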;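 note: PAF is a Pseudomonas aeruginosa culture filtrate used as stimulus; plate controls were PAF-stimulated DMSO wells for no effect and unstimulated DMSO wells for full effect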
Peg3 prom inh: inhibitors of Peg3 promoter; inhibition, % at 20 µM; HeLa PEG-Prom luciferase reporter, luminescence, overnight; 360,000 tested, 1.7% active;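 active = inhibition of at least 50% at 20 µM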
ABHD5 PLIN5 PPI: blocks binding of human ABHD5 to perilipin-5 | Q00G26+Q8WTS1 | Split G. princeps luciferase complementation, luminescence, 4 h | inhibition, % at 4 µM | 360,000 tested, 0.78% active | AID 602281;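 active = inhibition above the mean inhibition across every tested compound plus 3 SD, cut at about 22% in these data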;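 note: 0% = DMSO only wells and the 100% control is not disclosed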
Target sequence (Q00G26 whole entry, looked up): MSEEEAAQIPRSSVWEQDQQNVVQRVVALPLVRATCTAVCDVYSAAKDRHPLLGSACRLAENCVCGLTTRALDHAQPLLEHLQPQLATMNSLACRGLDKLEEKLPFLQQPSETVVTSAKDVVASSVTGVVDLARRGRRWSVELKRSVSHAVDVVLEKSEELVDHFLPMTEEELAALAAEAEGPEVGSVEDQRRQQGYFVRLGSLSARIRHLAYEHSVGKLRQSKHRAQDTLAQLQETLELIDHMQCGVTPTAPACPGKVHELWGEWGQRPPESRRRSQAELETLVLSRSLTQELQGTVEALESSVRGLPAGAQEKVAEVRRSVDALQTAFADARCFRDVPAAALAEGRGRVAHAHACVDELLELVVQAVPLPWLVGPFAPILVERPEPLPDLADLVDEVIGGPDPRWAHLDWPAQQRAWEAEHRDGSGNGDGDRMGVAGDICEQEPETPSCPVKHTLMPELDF
Target sequence (Q8WTS1 whole entry, looked up): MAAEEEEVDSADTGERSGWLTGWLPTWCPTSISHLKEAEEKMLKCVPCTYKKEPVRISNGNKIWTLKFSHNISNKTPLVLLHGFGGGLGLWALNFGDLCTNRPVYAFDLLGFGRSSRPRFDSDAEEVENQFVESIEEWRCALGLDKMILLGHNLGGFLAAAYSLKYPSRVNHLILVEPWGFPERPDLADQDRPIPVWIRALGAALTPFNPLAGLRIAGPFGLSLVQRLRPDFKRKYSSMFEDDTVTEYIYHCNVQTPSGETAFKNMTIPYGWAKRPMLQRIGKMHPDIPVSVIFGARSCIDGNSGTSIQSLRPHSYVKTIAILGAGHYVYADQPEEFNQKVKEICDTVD
HIF-2a inh: inhibitors of HIF-2a | 360,000 tested, 0.72% active | inhibition, % at 18.8 µM | 786-0 RCC cells HIF-2a reporter, luciferase luminescence, overnight;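 active = inhibition of the luminescence signal of 40% or more relative to plate controls, in a single-dose primary screen at 18.75 µM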
CF NFkB conf: confirmation of cystic fibrosis induced NF-kB inhibitors; shares compounds with CF NFkB inh; KKLEB CF airway cells, PAF-induced NF-kB-GFP fluorescence, overnight; inhibition, % at 5 µM; 1,300 tested, 64% active; in the data active = inhibition above about 40%;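 note: stimulus PAF is a Pseudomonas aeruginosa filtrate and not platelet activating factor; plate controls were DMSO wells with stimulus for no effect and unstimulated DMSO wells for full effect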
* hit, by the source's call. In the library only some 3% were active in any assay of this set; here they are far more common.

How did O=C(Nc1ccc(Br)c2ccccc12)c1ccc2ccccc2c1O do in these assays?
KKLEB cytotox: -46; MITF TRPM1 inh: 2; CF NFkB inh: 54*; Peg3 prom inh: -13; ABHD5 PLIN5 PPI: -5; HIF-2a inh: -142; CF NFkB conf: 73*

How did N=c1c2c(-c3ccccc3)c(-c3ccccc3)n(Cc3ccco3)c2ncn1Cc1ccccc1 do in these assays?
KKLEB cytotox: 7; MITF TRPM1 inh: 6; CF NFkB inh: -19; Peg3 prom inh: 9; ABHD5 PLIN5 PPI: 5; HIF-2a inh: 22

How did COCCn1c(=NC(=O)c2sc3ccccc3c2Cl)sc2cc(S(N)(=O)=O)ccc21 do in these assays?
KKLEB cytotox: -46; MITF TRPM1 inh: -10; CF NFkB inh: 55*; Peg3 prom inh: 10; ABHD5 PLIN5 PPI: 0; HIF-2a inh: 18; CF NFkB conf: 24

What do the screens show for `COc1cc2nc(NC(=O)c3ccco3)sc(=O)c2cc1OC`?
KKLEB cytotox: -40; MITF TRPM1 inh: -14; CF NFkB inh: 35; Peg3 prom inh: 7; ABHD5 PLIN5 PPI: 3; HIF-2a inh: -9

How did CC(C)c1nc(NCCO)c(C#N)c2c1CCCC2 do in these assays?
KKLEB cytotox: -10; MITF TRPM1 inh: -12; CF NFkB inh: 71*; Peg3 prom inh: 10; ABHD5 PLIN5 PPI: 11; HIF-2a inh: 36; CF NFkB conf: 55*

What do the screens show for `CCCCCCSc1cc(-c2nc3ccc(C)cn3c2NCc2ccccc2)ccc1OC`?
KKLEB cytotox: -3; MITF TRPM1 inh: 0; CF NFkB inh: 53*; Peg3 prom inh: 50; ABHD5 PLIN5 PPI: -11; HIF-2a inh: -52; CF NFkB conf: 30

How did COC(=O)C1C2CCCCC1C(=O)O2 (stereo not given) do in these assays?
KKLEB cytotox: 6; MITF TRPM1 inh: -7; CF NFkB inh: -5; Peg3 prom inh: 3; ABHD5 PLIN5 PPI: -2; HIF-2a inh: 4

How did CCc1cc2cc3c(cc2nc1SCC(=O)Nc1cc(C)on1)OCO3 do in these assays?
KKLEB cytotox: -42; MITF TRPM1 inh: 47; CF NFkB inh: 55*; Peg3 prom inh: 34; ABHD5 PLIN5 PPI: 0; HIF-2a inh: 0; CF NFkB conf: 43*

How did CC1(C)O[C@@H]2C[C@H]3[C@@H]4C[C@H](F)C5=CC(=O)CC[C@]5(C)[C@H]4[C@@H](O)C[C@]3(C)[C@]2(C(=O)CO)O1 do in these assays?
KKLEB cytotox: -14; MITF TRPM1 inh: -19; CF NFkB inh: 74*; Peg3 prom inh: -8; ABHD5 PLIN5 PPI: -4; HIF-2a inh: 27; CF NFkB conf: 17

What do the screens show for `CCCCn1nnnc1C(c1ccccc1)N1CCN(c2ccc(C(F)(F)F)cc2[N+](=O)[O-])CC1` (stereo not given)?
ABHD5 PLIN5 PPI: -16; HIF-2a inh: 13

What do the screens show for `CCCCCCc1cc2cc(C(=O)OCC)c(=O)oc2cc1O`?
KKLEB cytotox: -32; MITF TRPM1 inh: 3; CF NFkB inh: 53*; Peg3 prom inh: 27; ABHD5 PLIN5 PPI: 3; HIF-2a inh: -45; CF NFkB conf: 78*

What do the screens show for `Cc1nc(C)c(-c2csc(Nc3ccc(S(N)(=O)=O)cc3)n2)s1`?
KKLEB cytotox: 5; MITF TRPM1 inh: -82; CF NFkB inh: -11; Peg3 prom inh: 19; ABHD5 PLIN5 PPI: 2; HIF-2a inh: -1

How did O=C(CSc1nc(C2CC2)nc2ccccc12)Nc1ccccc1Cl do in these assays?
KKLEB cytotox: -36; MITF TRPM1 inh: 29; CF NFkB inh: 60*; Peg3 prom inh: 9; ABHD5 PLIN5 PPI: -1; HIF-2a inh: 2; CF NFkB conf: 8

How did CCOC(=O)C1=CN(Cc2ccco2)S(=O)(=O)N(CC)C1c1ccc(F)c(Cl)c1 (stereo not given) do in these assays?
KKLEB cytotox: 2; MITF TRPM1 inh: -2; CF NFkB inh: 13; Peg3 prom inh: 10; ABHD5 PLIN5 PPI: 9; HIF-2a inh: 12

How did CCCCNc1cc(C(=O)O)cc(S(N)(=O)=O)c1Oc1ccccc1 do in these assays?
KKLEB cytotox: 24; MITF TRPM1 inh: -5; CF NFkB inh: 62*; Peg3 prom inh: 4; ABHD5 PLIN5 PPI: 5; HIF-2a inh: 24; CF NFkB conf: 1

How did COc1ccc2c(c1)c(C(C)=O)c(C)n2-c1ccc(C(C)=O)cc1 do in these assays?
KKLEB cytotox: -3; MITF TRPM1 inh: -15; CF NFkB inh: 64*; Peg3 prom inh: 16; ABHD5 PLIN5 PPI: 2; HIF-2a inh: 10; CF NFkB conf: 74*

Results for C=CCOc1ccc(C(c2c(O)nc(SC)[nH]c2=O)c2c(O)nc(SC)[nH]c2=O)cc1 ?
KKLEB cytotox: 5; MITF TRPM1 inh: 8; CF NFkB inh: -17; Peg3 prom inh: 1; ABHD5 PLIN5 PPI: 20; HIF-2a inh: 5

What do the screens show for `COc1ccc([C@H]2CC(=O)C=C(c3ccc(C(=O)O)cc3)C2)cc1OC`?
KKLEB cytotox: -7; MITF TRPM1 inh: -6; CF NFkB inh: 5; Peg3 prom inh: 5; ABHD5 PLIN5 PPI: 2; HIF-2a inh: 15

What do the screens show for `O=C(COC(=O)CNC(=O)c1ccccc1F)NC12CC3CC(CC(C3)C1)C2`?
KKLEB cytotox: -6; MITF TRPM1 inh: -7; CF NFkB inh: 22; Peg3 prom inh: 6; ABHD5 PLIN5 PPI: 3; HIF-2a inh: 6

Results for CCC(=O)Nc1nc(C)c(-c2csc(Nc3cccc(O)c3)n2)s1 ?
KKLEB cytotox: -4; MITF TRPM1 inh: 11; CF NFkB inh: 62*; Peg3 prom inh: -59; ABHD5 PLIN5 PPI: -9; HIF-2a inh: -50; CF NFkB conf: 87*

What do the screens show for `Oc1ccc(Cl)cc1Cc1cc(Cl)ccc1O`?
KKLEB cytotox: 30; MITF TRPM1 inh: 5; CF NFkB inh: 77*; Peg3 prom inh: 42; ABHD5 PLIN5 PPI: -8; HIF-2a inh: -8; CF NFkB conf: 90*

What do the screens show for `Cc1cccc(C)c1N1C(=O)c2ccccc2NC(=O)C1C(=O)NCc1ccco1` (stereo not given)?
ABHD5 PLIN5 PPI: -3; HIF-2a inh: 9

Results for O=C1CCN(Cc2ccccc2)N1 ?
KKLEB cytotox: 10; MITF TRPM1 inh: -9; CF NFkB inh: 3; Peg3 prom inh: 1; ABHD5 PLIN5 PPI: -7; HIF-2a inh: 14

How did CCOC(=O)c1ccc(NC(=O)c2c(N)n(Cc3ccccc3)c(=O)[nH]c2=O)cc1 do in these assays?
KKLEB cytotox: -48; MITF TRPM1 inh: 39; CF NFkB inh: 58*; Peg3 prom inh: 10; ABHD5 PLIN5 PPI: -7; HIF-2a inh: 3; CF NFkB conf: 33

How did Cn1c(=O)cc(OCCCC(=O)NCc2ccccn2)c2ccccc21 do in these assays?
KKLEB cytotox: 5; MITF TRPM1 inh: 2; CF NFkB inh: -17; Peg3 prom inh: 6; ABHD5 PLIN5 PPI: -1; HIF-2a inh: -8

How did O=C(NC1CCCC(C(F)(F)F)C1)c1ccc([N+](=O)[O-])o1 (stereo not given) do in these assays?
KKLEB cytotox: -16; MITF TRPM1 inh: 66*; CF NFkB inh: 92*; Peg3 prom inh: 71*; ABHD5 PLIN5 PPI: -1; HIF-2a inh: 30; CF NFkB conf: 53*
